Bioassay records as filed in PubChem.
Dicer processing: inhibitors of human Dicer processing of pre-microRNA; Q9UPY3; 6% of 47,000 active; AID 1347074; z-score at 25 µM; cat-ELCCA pre-miR-21 Dicer processing, chemiluminescence; active compounds read high; in the data active = z-score above about 3, passing the limit was not always enough;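 also: plate controls were vehicle for no effect and no enzyme for full effect; higher signal means more uncleaved substrate so more Dicer inhibition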
Starred values were filed as active, the others as inactive. The entries come from a sample that favours hits as a whole.

SMILES | Dicer processing
O=C(c1ccc(C(F)(F)F)cc1)N(c1ccccc1)n1c(-c2cccc([N+](=O)[O-])c2)csc1=S | -1
OCC#CCSc1ncnn1-c1ccccc1 | -7.5
Cc1nc(C(F)(F)F)nc(Sc2n[nH]c(-c3ccccc3)n2)c1C | -0.27
CCCc1nc(-c2ccccn2)[nH]c(=O)c1CC1CC1 | 0.58
O=C(Nc1ccccc1)c1cc2ccc3ccccc3c2s1 | 3.5*
C/C(=N\N=C1\NC(=O)C(CC(=O)O)S1)c1ccccc1Cl (configuration not stated) | 0.88
CN1CN=C2SC(CO)(CO)C(=O)N2C1 | -0.21
CCCN1C(=O)C(O)(CC(=O)c2ccc(C)o2)c2cc(Br)ccc21 (configuration not stated) | -0.06
CCn1c(/C=C/c2c[nH]c3ccccc23)nc2ccccc2c1=O | 3*
C=CCn1c(SCC)nc2c(c1=O)C1(CCCC1)Cc1ccccc1-2 | -3.6
COc1ccc(CN2CCN(Cc3ccccc3Br)CC2)c(OC)c1 | -0.01
CCCC(=O)N(c1ccc2oc(=O)sc2c1)S(=O)(=O)c1ccc(OC)c(OC)c1 | 4.2*
Cc1ccc(NC(=O)N2CCCn3c(SCc4ccc(F)cc4)nnc32)cc1 | -1.7
O=C(NNC1=NCCN1Cc1ccccc1)c1ccccc1 | -0.2
NC(=O)Cn1cc(C(=O)c2ccco2)c2ccccc21 | -0.25
Cc1ccc(C(=O)NC(Nc2cccc(C)n2)(C(F)(F)F)C(F)(F)F)cc1 | 0.97
CC(C)(C)c1ccc(NC(=O)Nc2sccc2-n2cccc2)cc1 | 6.4*
Cc1nn2c3c(cnc2c1-c1ccc(Cl)cc1)C(=O)CC(c1ccccc1)C3 (configuration not stated) | -0.17
Cc1nc(-n2cnc3cc(C)c(C)cc32)c2c3c(sc2n1)CCC3 | 1.6
Cc1nnc(NC(=O)CSc2ccccn2)s1 | 0.78
Cc1nc(-c2ccc(C(F)(F)F)cc2)sc1Br | 18*
O=C(O)CCC1=NN2C=Nc3sc4c(c3C2NC1=O)CCCC4 (configuration not stated) | 3.3*
CCOC(=O)C1CCN(C(=O)Nc2ccc(F)cc2F)CC1 | -0.78
Cc1c(C[C@H](N)C(=O)O)sc2ccccc12 | -0.63
CC1SC(c2cccnc2)N(c2ccc(Cl)cc2)C1=O (configuration not stated) | 6.3
SMILES | Dicer processing
CCOc1ccc(C2C(C(=O)OC(C)C)=C(C)NC3=C2C(=O)CC(c2ccccc2)C3)cc1 (configuration not stated) | 2.3
C=CC(C)c1c(CCC)nc(-c2ccccn2)[nH]c1=O (configuration not stated) | -0.89
CCN1CCCC1CN1CNC(=S)NC1 (configuration not stated) | -0.44
CN1CCc2c(sc3c2C(=O)NC(c2ccc(-c4ccccc4Cl)o2)N3)C1 (configuration not stated) | -0.25
CCOC(=O)c1sc2nc(C)cc(C)c2c1N(C(C)=O)C(C)=O | 3.4*
N#Cc1ccc(C#CCOC(=O)Nc2ccccc2)cc1 | -8
O=C1c2ccccc2C(=O)N1CNc1cccc(Cl)c1 | -0.02
CCN1C(=O)C2(/C(=C(/O)c3ccc4c(c3)CC(C)O4)C(=O)C(=O)N2CCOC)c2ccccc21 (configuration not stated) | 1.1
N#Cc1c(Br)cnn1Cc1cccc(Cl)c1 | 1.4
Cc1cc(Nc2ccccc2C)c2cccc(C)c2n1 | -1.1
Cc1ccc(/C(O)=C2/C(=O)C(=O)N(CC(C)O)C2c2ccccn2)cc1 (configuration not stated) | -0.57
Cc1ccc(NNC(=O)CCc2ccccc2)cc1C | 3.5*
Cc1cc(C)cc(Oc2c(C(F)(F)F)oc3cc(O)ccc3c2=O)c1 | 0.79
Cc1c(CN2CCOCC2)c(=O)n(-c2ccccc2)n1C | -0.01
Cc1cc(C)nc(SCCC(=O)O)n1 | 3.2*
O=C(Oc1ccc(Cl)c2cccnc12)N1CCOCC1 | -1.1
COc1ccc(/C(O)=C2\C(=O)C(=O)N(Cc3cccnc3)C2c2ccc(C)cc2)cc1 (configuration not stated) | 2.5
Cc1ccc(OCc2nc(C#N)c(NCCCN(C)C)o2)cc1 | 2.2
Cc1c(C)c(C)c(S(=O)(=O)Oc2cccnc2)c(C)c1C | 3.8*
Cc1cccc(C)c1NS(=O)(=O)c1ccc(NS(=O)(=O)c2ccccc2)cc1 | 0.87
Cc1c(S(=O)(=O)c2ccc(Cl)cc2)csc1C(=O)O | -1.9
CCOc1c(Nc2ccccc2O)c(=O)c1=O | 4.1*
CSc1nc(-c2ccco2)nn1C(C)=O | -4.5
COCCOC(=O)C1=C(C)NC2=C(C(=O)CCC2)C1c1coc2ccccc2c1=O (configuration not stated) | 4.8
Cc1cc(C)c(S(=O)(=O)Nc2nc3ccccc3s2)c(C)c1 | -3.9
SMILES | Dicer processing
O=c1c2c(N3CCCCC3)cc(N3CCCCC3)nc2n(-c2ccccc2)c(=O)n1-c1ccccc1 | 0.74
O=C(c1cnc2cc(-c3ccccc3)nn2c1)c1cc(Cl)ccc1O | -1.7
O=C1C2C3c4ccccc4C(c4ccccc43)C2C(=O)N1c1ccc(Cl)c(Cl)c1 (configuration not stated) | 1.1
COC(=O)c1cc2c(N)c(C(=O)c3cccc(C(F)(F)F)c3)sc2nc1C(OC)OC | -0.51
CCCCNC(=O)Oc1ccc2sc(=O)oc2c1 | -1
FC(F)(F)c1cccc(NCCNc2nccc(C(F)(F)F)n2)n1 | 0.11
COc1ccc(Nc2nc(Cl)nc(Nc3ccc(OC)cc3)n2)cc1 | -0.67
Cc1cc(C)c(C#N)c(OC(=O)c2c(F)cccc2F)n1 | 71*
CC1(C)C2CC[C@](C)(C2)C1NS(=O)(=O)c1ccc(F)cc1 (some centres not stated) | -3.4
O=S(=O)(Oc1ccccc1N1CCCCC1)c1ccc(-c2ccccn2)s1 | -0.66
O=C(O)c1cc2nc(-c3ccc4c(c3)OCO4)cc(C(F)(F)F)n2n1 | -2
O=C(c1cnc2cc(-c3ccc(Cl)cc3)nn2c1)c1ccccc1O | -0.69
COc1ccc(C2CC(=O)C3=C(C2)NC(C)=C(C(=O)OCC(C)C)C3c2ccncc2)cc1 (configuration not stated) | 0.73
Cc1ccc(S(=O)(=O)Nc2cc(S(=O)(=O)c3ccc(C)cc3)c(O)c3ncccc23)cc1 | -1.3
CCCCCCc1c(O)nc(SCC(=O)O)[nH]c1=O | 5.7*
Cc1onc(-c2ccccc2)c1-c1nc(CSc2nc3ccccc3[nH]2)no1 | 0.38
COc1ccccc1N1C(=O)C2C3c4ccccc4C(c4ccccc43)C2C1=O (configuration not stated) | -0.08
Cc1ccccc1C1CC(=O)c2cnc3c(-c4ccccc4)c(C)nn3c2C1 (configuration not stated) | -1
Cc1cccc(-c2nc3n(n2)C(c2ccc(O)cc2)C2=C(CCCC2=O)N3)c1 (configuration not stated) | 0.2
O=C(NCCO)C(=O)NCC1CCCO1 (configuration not stated) | 2.7
CN(C)/C=C/C(=O)c1cc(Cl)ccc1Cl | -0.56
COc1ccc(Nc2nc(-c3cccnc3)cs2)cc1 | 1.6
COc1cccc(OC)c1NC(=O)NC(=O)c1c(OC)c(Cl)cc(Br)c1OC | -0.65
Cn1cccc1CN1CCN(Cc2ccccc2)CC1 | 0.53
CC(C)(C)c1ccc(C(=O)/C=C2\NC(=O)CS2)cc1 | -2.3
COc1ccc(-c2nn3c(-c4ccccc4Cl)nnc3s2)cc1 | 2.4
CCCCOC(=O)Nc1nc2ccc(S(C)(=O)=O)cc2s1 | 4.8*
